MCF10A rereplic = A quantitative high throughput screen for small molecules that induce DNA re-replication in MCF 10a normal breast cells; Potency, µM (highest dose often 46.1 µM), inactives show at the top dose activity, positive = re-replication, most hits filed as activators; MCF 10A DNA re-replication, Hoechst nuclear intensity, 48 h; actives 2.9% (n = 350,000); also: % of control where 0% means no effect; nearly all actives have a fitted effect of over 50% in size
ELG1 repair inh = qHTS screen for small molecules that inhibit ELG1-dependent DNA repair in human embryonic kidney (HEK293T) cells expressing luciferase-tagged ELG1. HEK293T ELG1-luciferase reporter, luminescence, 16 h; DNA damage induced by 5-fluorouridine. Potency, µM (top dose mostly 46.1 µM), without a hit: at the top dose activity change, negative = inhibition, usual class: inhibitors. actives 2.3% (n = 330,000). AID 504467, 2011; also: % is scaled to controls: 0 for no effect and ±100 for the full control effect; nearly all actives have a fitted effect of over 55% in size
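Quantitative HTS, concentration-response format. 2,000 cells/well co-treated with 5-fluorouridine and compound, 16 hr in 5% CO2 at 37 °C; ONE-Glo luminescence read after 30 min.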
KB-3-1 cytotox = qHTS assay for MDR1-selective chemotherapeutics: Primary screen using the parental adenocarcinoma cell KB-3-1; Potency, µM (highest dose often 46.1 µM), actives largely listed as cytotoxic; KB-3-1 viability, CellTiter-Glo ATP luminescence, 72 h; actives 1.4% (n = 400,000); also: % is scaled to controls: 0 for no effect and ±100 for the full control effect; nearly all actives have a fitted effect of over 60% in size
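Using CellTiter-Glo luminescence, growth of non-resistant KB-3-1 adenocarcinoma cells is assessed 72 h after pin-tool compound addition at 37 °C. Normalized responses across the concentration series yield fitted curves.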
KB-V1 cytotox = qHTS assay for MDR1-selective chemotherapeutics: Primary screen using the drug-selected MDR subline cells KB-V1 | actives 3.4% (n = 400,000) | Potency, µM (top dose mostly 46.1 µM), usual class: cytotoxic | KB-V1 MDR cells viability, CellTiter-Glo, 72 h; also: % is scaled to controls: 0 for no effect and ±100 for the full control effect; nearly all actives have a fitted effect of over 60% in size
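In this primary screen, KB-V1 cells overexpressing P-gp are incubated with library compounds (lowest to highest concentration) for 72 h at 37 degrees C before a luminescent ATP viability read.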
SW480 rerep = A quantitative high throughput screen for small molecules that induce DNA re-replication in SW480 colon adenocarcinoma cells; SW480 DNA re-replication, Hoechst DNA content imaging, 48 h; Potency, µM (titrated, usually from 46.1 µM), for the others: at the top dose re-replication activation, hits mostly activators; actives 1.8% (n = 340,000); also: % of control where 0% means no effect; nearly all actives have a fitted effect of over 55% in size
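Compounds, transferred as 23 nL by pin tool, were incubated with cells for 48 hr; DNA content per nucleus was then quantified by Hoechst staining and fluorescence plate imaging.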
Starred values were filed as active, the others as inactive; i = inactive; ? = inconclusive; . = not tested or not shown. A selection: hits, their analogues and other compounds. The true share with any hit is near 8.2%. Calls follow the shape of the dose curve; as a rule, active = well fitted curve in the direction sought with a large enough effect; inconclusive = small, poorly fitted or top-dose-only effect, or another doubt; inactive = no such curve, though single readings can be large; an effect the other way counts as inactive or inconclusive. Potency is read from the fitted curve at half-maximal effect.

SMILES	MCF10A rereplic	ELG1 repair inh	KB-3-1 cytotox	KB-V1 cytotox	SW480 rerep
CSc1oc(-c2cccs2)nc1S(=O)(=O)c1ccccc1	-1%	9%	i	i	0%
CC(C)(C)NC(=S)N/N=C/c1c(Cl)cccc1Cl	2%	?	i	i	-1%
Cc1c(Cl)c([N+](=O)[O-])nn1CCCC(=O)Nc1c(Cl)cccc1Cl	13%	0%	i	7.3µM*	-7%
CN1CCN(/N=C/c2ccc(N(c3ccccc3)c3ccccc3)cc2)CC1	16µM*	?	i	i	14%
CSc1cccc(NC(=O)CCCOc2ccc(Cl)cc2Cl)c1	-1%	2%	i	i	1%
CN(CC(=O)Nc1ccccc1N1CCOCC1)S(=O)(=O)c1ccc(Cl)cc1	0%	26µM*	?	?	15%
O=C(Nc1ccccc1-c1nc2ccccc2[nH]1)c1ccc(S(=O)(=O)N2CCCCC2)cc1	?	4%	i	?	5%
COC(=O)c1ccc(SCC(=O)N2CCC(C)CC2)c([N+](=O)[O-])c1	4%	2%	i	15µM*	-31%
Cn1c(=O)c([N+](=O)[O-])c(Cl)c2ccccc21	3.7µM*	?	?	i	16µM*
Cc1cccc(Cn2cc(/C=C(/C#N)C(=O)Nc3cccc(Cl)c3)c3ccccc32)c1	.	.	i	i	.
CCOc1ccccc1NS(=O)(=O)c1cc(-c2cnc(C3CC3)o2)ccc1C	.	.	?	i	.
O=C(CSc1nnc(-c2ccc([N+](=O)[O-])cc2)o1)Nc1ccccc1	.	.	i	i	.
CCOC1CCCc2oc(-c3ccc(OC)cc3)c(C(=O)NCCCCO)c21 (stereo unspecified)	.	.	i	i	.
Cc1ccc(Sc2ccc(/C=N/O)cc2[N+](=O)[O-])cc1	21µM*	.	i	i	?
CCOC(=O)N1CCN(C(=O)CN(c2ccc(OCc3ccccc3)cc2)S(C)(=O)=O)CC1	-14%	-24%	i	5.2µM*	-4%
COc1ccc(C)cc1NC(=O)Cc1c(C(=O)O)c(C)cn1C	.	.	?	i	.
COc1ccc2c(c1)[nH]c(=O)c1sc3ccccc3c12	13µM*	9%	i	i	3%
COc1ccc(CCNc2cc(C)nc3c(-c4ccccc4)cnn23)cc1OC	?	?	i	i	6%
CC(C)(CNC(=O)c1cccc(S(=O)(=O)N2CCCCC2)c1)N1CCOCC1	.	.	i	?	.
O=C(N/N=C/c1cccc(O)c1)c1ccc(COc2ccccc2Br)cc1	23µM*	-15%	i	i	9%
C=CCn1c(SCc2csc(-c3ccc(Cl)cc3)n2)nnc1-c1ccccc1OC	?	?	?	21µM*	.
Cc1ccccc1C(=O)NCC(c1cccnc1)N1CCc2ccccc21 (stereo unspecified)	.	.	i	i	.
O=C(NCc1ccccn1)c1cn(-c2ccccc2)nc1-c1ccc(Cl)cc1	?	-16%	i	3.7µM*	-8%
CC(C)Cc1ccc(S(=O)(=O)Nc2cccnc2)cc1	14%	-2%	i	i	4.6µM*
CCOc1ccc(Cl)cc1C1=CC(=O)C[C@H](c2ccc(OC)cc2)C1	?	-12%	?	4.6µM*	3.7µM*
COc1ccc(-c2csc3ncnc(Sc4nnnn4C)c23)cc1	?	?	?	?	-4%
CCn1ncc(Br)c1C(=O)Nc1ccc2c(c1)OCCO2	-1%	?	?	21µM*	-8%
